Screening data as filed in PubChem.
This is a sample that favours compounds with a hit; in the whole collection about 4% have one here.
RecA intein inh = blocks M. tuberculosis RecA intein splicing. 0.75% of 290,000 active. inhibition, % (no concentration beside the values). cell-free RecA intein splicing, fluorescence. AID 2221; in the data active = inhibition above about 30%; inconclusive = no clear call, values can overlap the other calls
Mtb betalactam = beta-lactam sensitization of Mtb H37Rv | M. tuberculosis H37Rv growth with meropenem, percent inhibition | inhibition, % at 25 µM | 0.27% of 330,000 active; call rule not given here;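 also: growth measured after seven days incubation then overnight dye step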
GDH-TPI inh = counter-screen for M. tuberculosis FBA inhibitors: GDH-TPI coupled enzymes. 1.2% of 360,000 active. inhibition, % at 4.8 µM. GDH-TPI coupled enzyme counterscreen, NADH absorbance. AID 588335; in the data active = inhibition above about 30%
Rv3671c inh = inhibitors of M. tuberculosis serine protease Rv3671c. P9WHR9. inhibition, % at 5.96 µM. 0.048% of 320,000 active. AID 2606; in the data active = inhibition above about 38%;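 also: extracellular domain of Rv3671c used as enzyme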
Mtb FBA inh = inhibitors of M. tuberculosis fructose-bisphosphate aldolase; P9WQA3; purified M. tuberculosis FBA, fluorescence read-out; 2.3% of 360,000 active; inhibition, % at 1 µM; in the data active = inhibition above about 27%
Target sequence (P9WQA3 whole entry, looked up): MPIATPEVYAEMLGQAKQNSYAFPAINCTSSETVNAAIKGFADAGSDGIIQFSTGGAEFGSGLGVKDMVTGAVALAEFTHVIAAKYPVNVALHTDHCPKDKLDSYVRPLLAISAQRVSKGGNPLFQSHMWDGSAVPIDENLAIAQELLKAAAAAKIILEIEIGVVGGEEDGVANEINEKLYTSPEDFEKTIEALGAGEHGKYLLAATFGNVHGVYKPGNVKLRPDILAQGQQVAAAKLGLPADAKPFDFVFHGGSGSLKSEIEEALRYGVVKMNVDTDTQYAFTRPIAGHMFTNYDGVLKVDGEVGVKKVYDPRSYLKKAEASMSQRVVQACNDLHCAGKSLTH
UGM FP inh = Mtb UDP-galactopyranose mutase inhibition | P9WIQ1 | purified UGM, fluorescence polarization probe displacement | inhibition, % at 10 µM | 0.06% of 320,000 active | AID 504406; in the data active = inhibition above about 10%, passing the limit was not always enough; inconclusive = no clear call, values can overlap the other calls
A number is an active result.

`CC(c1nccs1)N(C)c1nc2nonc2nc1NC1CC1` (stereo not given) gave RecA intein inh inactive, Mtb betalactam inactive, GDH-TPI inh 33, Rv3671c inh inactive, Mtb FBA inh inactive and UGM FP inh inactive.
For CCOP(=O)(OCC)c1nc(-c2cccc3ccccc23)oc1NCc1ccc(OC)cc1 the results were RecA intein inh inactive, Mtb betalactam inactive, GDH-TPI inh inactive, Rv3671c inh inactive, Mtb FBA inh 169 and UGM FP inh inactive.
`O=C(Nc1ccc(Cl)cc1C(=O)c1ccccn1)c1ccccc1` gave GDH-TPI inh inactive and Mtb FBA inh inactive.
Screening CC1CCCC(NC(=O)NC(=O)CCl)C1C (stereo not given) returned RecA intein inh 48, Mtb betalactam inactive, GDH-TPI inh inactive, Rv3671c inh inactive, Mtb FBA inh inactive and UGM FP inh inactive.
For COc1ccccc1NC(=O)Nc1nc(CC(=O)NCc2ccc(F)cc2)cs1 the results were RecA intein inh inactive, Mtb betalactam inactive, GDH-TPI inh inactive, Rv3671c inh inactive, Mtb FBA inh inactive and UGM FP inh inactive.
`O=C1C(Nc2ccccc2)=C(N2CCCCC2)C(=O)c2ccccc21` gave RecA intein inh 46, Mtb betalactam inactive, GDH-TPI inh inactive, Rv3671c inh inactive, Mtb FBA inh inactive and UGM FP inh inactive.
Screening CCCCN1C2=C(C(=O)CCC2)C(c2ccc(Cl)c(Cl)c2)C2=C1c1ccccc1C2=O (stereo not given) returned RecA intein inh inactive, Mtb betalactam inactive, GDH-TPI inh inactive, Rv3671c inh inactive, Mtb FBA inh inactive and UGM FP inh inactive.
`CCOC(=O)CCSCC(=O)N1N=C(c2cccs2)CC1c1ccc(C)cc1` (stereo not given) gave RecA intein inh inactive, Mtb betalactam inactive, GDH-TPI inh inactive, Rv3671c inh inactive, Mtb FBA inh inactive and UGM FP inh inactive.
`COc1ccc(-n2c(=S)[nH]c3sc4c(c3c2=O)CCN(C)C4)cc1` gave RecA intein inh inactive, Mtb betalactam inactive, Rv3671c inh inactive and UGM FP inh inactive.
CCOC(=O)c1cc(-c2ccc(C#N)cc2)nc2c1c(C)nn2CCC#N was read as RecA intein inh inactive, Mtb betalactam inactive, GDH-TPI inh inactive, Rv3671c inh inactive, Mtb FBA inh inactive and UGM FP inh inactive.
Screening OCc1nc2c(ccc3ccccc32)[nH]1 returned RecA intein inh inactive, Mtb betalactam inactive, GDH-TPI inh inactive, Rv3671c inh inactive, Mtb FBA inh inactive and UGM FP inh inactive.
CC(=O)Nc1cccc(-c2ccnc3c2CC(C)(C(=O)NCc2cccs2)O3)c1 (stereo not given) was read as GDH-TPI inh inactive and Mtb FBA inh inactive.
For CCOC(=O)CSc1n[nH]c(NC(=O)c2cccc(C(F)(F)F)c2)n1 the results were RecA intein inh 50, Mtb betalactam inactive, GDH-TPI inh inactive, Rv3671c inh inactive, Mtb FBA inh inactive and UGM FP inh inactive.
N=c1oc2cc(O)ccc2cc1C(=O)Nc1nc2ccccc2s1 was read as RecA intein inh inactive, Mtb betalactam inactive, GDH-TPI inh inactive, Rv3671c inh inactive, Mtb FBA inh active and UGM FP inh inactive.
For Cn1c(CNC(=O)c2ccco2)nnc1SCC(=O)c1ccc(F)cc1 the results were RecA intein inh inactive, Mtb betalactam inconclusive, GDH-TPI inh inactive, Rv3671c inh inactive, Mtb FBA inh inactive and UGM FP inh inactive.
`COc1ccc(CC(=O)O/N=C(\N)Cc2cccc3ccccc23)cc1OC` gave RecA intein inh 32, Mtb betalactam inactive, GDH-TPI inh inactive, Rv3671c inh inactive, Mtb FBA inh inactive and UGM FP inh inactive.
CN(C)CC(C)(C)CN=Cc1c(O)[nH]c2ccccc12 was read as RecA intein inh inactive, Mtb betalactam inactive, GDH-TPI inh 35, Rv3671c inh inactive, Mtb FBA inh inactive and UGM FP inh inactive.
O=[N+]([O-])c1ccc(O)c(/C=N/Nc2ccccn2)c1 was read as RecA intein inh inactive, Mtb betalactam inactive, GDH-TPI inh 38, Rv3671c inh inactive, Mtb FBA inh inactive and UGM FP inh inactive.
For O=C(NN1C(=O)c2ccccc2NC1c1ccoc1)c1ccccc1 (stereo not given) the results were RecA intein inh inactive, Mtb betalactam inactive, GDH-TPI inh inactive, Rv3671c inh inactive, Mtb FBA inh inactive and UGM FP inh inactive.
For CC(=O)Nc1ccc(Nc2nc(C)nc3c2oc2ccccc23)cc1 the results were RecA intein inh inactive, Mtb betalactam inactive, GDH-TPI inh inactive, Rv3671c inh inactive, Mtb FBA inh inactive and UGM FP inh inactive.
For COc1ccc(-c2nnc(NC(=O)c3ccc(S(=O)(=O)N4CCCc5ccccc54)cc3)o2)cc1 the results were RecA intein inh inactive, Mtb betalactam inactive, GDH-TPI inh 37, Rv3671c inh inactive, Mtb FBA inh inactive and UGM FP inh inactive.
